In ChEMBL document CHEMBL3988442, “University of Dundee, Small-Polar-MMV Screening Library” (2021):

Legend:
[1] = target: T1, Aspartate--tRNA(Asp/Asn) ligase (Mycobacterium tuberculosis (strain ATCC 25618 / H37Rv)) (UniProt P9WFW3); test: Assay for Asp RNA synthetase-1 from Mycobacterium tuberculosis; format: functional; design: scale not given: direction of the effect not stated beside the values; settings: 30 µM; also: in the data most compounds retested in dose-response had high values
T1 sequence (whole entry): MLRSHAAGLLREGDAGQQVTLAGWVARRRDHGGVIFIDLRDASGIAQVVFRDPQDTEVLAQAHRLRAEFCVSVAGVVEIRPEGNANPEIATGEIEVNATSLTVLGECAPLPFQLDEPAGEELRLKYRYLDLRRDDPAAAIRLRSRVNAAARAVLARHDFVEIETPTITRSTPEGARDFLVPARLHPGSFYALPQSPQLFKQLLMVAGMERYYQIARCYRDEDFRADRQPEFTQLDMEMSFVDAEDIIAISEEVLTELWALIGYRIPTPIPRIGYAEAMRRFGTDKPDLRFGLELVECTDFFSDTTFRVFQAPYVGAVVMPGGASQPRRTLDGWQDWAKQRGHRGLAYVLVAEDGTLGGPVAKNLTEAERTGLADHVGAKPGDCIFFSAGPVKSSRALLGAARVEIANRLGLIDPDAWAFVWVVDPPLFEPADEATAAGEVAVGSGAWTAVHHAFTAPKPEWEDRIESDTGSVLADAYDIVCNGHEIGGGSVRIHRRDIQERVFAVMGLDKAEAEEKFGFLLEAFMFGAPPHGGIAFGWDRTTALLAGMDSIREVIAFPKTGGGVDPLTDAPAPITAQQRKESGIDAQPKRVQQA

[2] = target: Shiga toxin 2 (Escherichia coli O157:H7) (UniProt P09385+P09386); test: E. coli 0.157:H7 Shiga Toxin SOP - stx2 screening assay; format: functional; design: scale not given: direction of the effect not stated beside the values; settings: 30 µM

Row | Structure (SMILES) | Percent Effect [1] | Percent Effect [2]
1 | Cc1nccc(C(=O)N2CCCN(Cc3cnn(C(C)C)c3)CC2)n1 | -2.77% | -13.2%
2 | CN(C)S(=O)(=O)c1ccc(CN2CCCC2c2ccccc2)o1 (stereo not given) | 4.24% | -1.81%
3 | COc1cccc(-c2nccnc2C2CCN(C(C)=O)CC2)c1 | -3.41% | 16.4%
4 | CC(C)C(C(=O)N1CCCN(Cc2cnn(C)c2)CC1)n1cncn1 (stereo not given) | -1.93% | -40.5%
5 | CC(NC(=O)NCCCn1cccn1)c1ccc2c(c1)NC(=O)CO2 (stereo not given) | -5.91% | -20.8%
6 | CCn1cc(NC(=O)NCC(O)c2ccccc2)cn1 (stereo not given) | -0.4% | -5.7%
7 | CNc1cc(CNC(=O)c2ccccn2)nc(-c2ccncc2)n1 | -1.21% | 5.89%
8 | O=C1C[C@H]2[C@@H](CCN2C(=O)Cc2cccs2)N1Cc1cccnc1 | -2.94% | -6.22%
9 | Cc1cccc(NC(=O)NCCCn2nc3ccccn3c2=O)c1C | 3.46% | 19.3%
10 | O=C(NCC(O)c1ccc(F)c(F)c1)c1cccnc1O (stereo not given) | 2.78% | -4.45%
11 | COCCN1CC[C@H](O)[C@@H]1Cc1ccccc1 | -4.18% | -34.6%
12 | COCCN1CCCC12CCN(C(=O)CC1CCCC1)CC2 | -1.62% | -6.17%
13 | CC(=O)N(Cc1ncc(C)o1)C1CCN(CCNC2CCCCC2)C1 (stereo not given) | 1.34% | -30.8%
14 | O=C(Cc1cccc(F)c1)NCCNCc1ccc2c(c1)CCO2 | -0.182% | -76.4%
15 | CCOCCn1c(=O)[nH]c2cc(C(=O)N(C)Cc3nc(C)cs3)ccc21 | 1.06% | -4.35%
16 | Cc1ccccc1-c1cc(NC(=O)CC(C)C)n(CCO)n1 | -0.569% | -1.82%
17 | Cc1cc(C)c(CNC(=O)NCC2CCCN2C)c(=O)[nH]1 (stereo not given) | -1.7% | 26.6%
18 | CC(NC(=O)NCCCNS(C)(=O)=O)c1ccncc1 (stereo not given) | -3.27% | -2.62%
19 | O=C(Nc1cccnc1)[C@H]1C[C@@H]2CCN(c3nncs3)C[C@H]2O1 | -3.84% | -14%
20 | O=C1CN(Cc2ccc(-c3ccccc3C(=O)O)cc2)CCN1 | 5.6% | 43.1%
21 | COc1ccc2c(c1)OCC(CNC(=O)c1ccncc1)C2 (stereo not given) | -2.83% | 17.7%
22 | CCn1cc(NC(=O)C2CCN(CCOC(C)C)CC2)cn1 | 2.5% | 17.1%
23 | O=C(Nc1ccc(N2CCCC2)nc1)N1CCc2sccc2C1 | 0.155% | -146%
24 | CC(=O)N1CCCN(CC(C)(O)c2cccc(C(F)(F)F)c2)CC1 (stereo not given) | 0.301% | -32.4%
25 | Cc1ccc(C(=O)N2Cc3c(CN4CCCCC4)nn(C)c3C2)cc1C | 4.62% | -4.53%

Row | Structure (SMILES) | Percent Effect [1] | Percent Effect [2]
26 | CCc1ccc(CN2CCC3(CC2)CNC(=O)CO3)o1 | -0.662% | -2.48%
27 | Cc1nn(C)c(C)c1C(C)NC(=O)Nc1cccnc1N1CCCC1 (stereo not given) | -3.63% | 10.7%
28 | O=C(c1cccs1)N1CCC2(C1)c1ccccc1S(=O)(=O)N2CC1CC1 (stereo not given) | -6.49% | 6.62%
29 | Cc1nc(C)n(CC2CCCN2CCOc2ccc(C#N)cc2)n1 (stereo not given) | -3.28% | -0.486%
30 | O=C(Cn1c(=O)n(Cc2ccco2)c2ncccc21)Nc1ccccn1 | 8.2% | 3.73%
31 | CCn1ccnc1CN1CCN(Cc2ccc(C#N)cc2)CC1 | -0.278% | -29.2%
32 | CN(Cc1ccco1)C(=O)CN1CCCC(Cn2cncn2)C1 (stereo not given) | -1.04% | -14.6%
33 | CCN1CCN(C2CCN(Cc3ncc(C(C)(C)C)o3)CC2)C1=O | -3.69% | 6.2%
34 | COCCCC1(CO)CCCN(CCS(C)(=O)=O)C1 (stereo not given) | 4.17% | 0.747%
35 | CCOCCCNC(=O)c1cc(C(C)C)nc(N2CCCCCC2)n1 | 1.1% | -56.1%
36 | CN(C)C1CCN(C(=O)c2ccc(Cn3ccccc3=O)o2)CC1 | 1.63% | -10.4%
37 | Cc1cn2c(n1)CCC(NC(=O)CCC(F)(F)F)C2 (stereo not given) | -0.225% | 5.05%
38 | COc1ccc(-c2nccnc2C2CCN(C(C)=O)CC2)cc1 | 0.0149% | 12%
39 | CCn1cc(N)c(C(=O)NCc2cnn(C)c2)n1 | -1.99% | -25.8%
40 | O=C(NCCc1nnc2n1CCC2)NC1(c2cccc(F)c2)CC1 | 3.98% | -25%
41 | Cc1nc(NCc2ccc(C)o2)cc(C(=O)N2CCOCC2)n1 | 12.5% | -16.9%
42 | O=C(Cc1ccsc1)NCC1OCCc2cn(CC3CC3)nc21 (stereo not given) | 1.47% | -11.5%
43 | Cc1nc(C(=O)N2CCCC2c2c(C)nn(C)c2C)ccc1C#N (stereo not given) | -1.21% | -18%
44 | COCc1nn(C(C)C)c2c1CCN(Cc1ccc(C)s1)C2 | -3.6% | -26.4%
45 | CCN(Cc1ccc2c(c1)OCO2)C(=O)NC(C)Cn1cccn1 (stereo not given) | -0.819% | -12.4%
46 | CC[C@@]1(O)CCN(C(=O)c2ccc(-c3cccc(F)c3)cc2)C[C@H]1O | 3.54% | 5.77%
47 | Cc1ccc(N2CC[C@H]3OCC[C@@]3(C(=O)NC(C)C)C2)nn1 | -2.66% | 7.17%
48 | COc1ccc(F)cc1C(C)NC(=O)c1nnc(C)s1 (stereo not given) | 1.79% | -5.21%
49 | COc1ccc(CN2C[C@@H]3OCCN(CC4CCCO4)[C@@H]3C2)cc1 (stereo not given in full) | -0.535% | -4.29%
50 | COCC(=O)N1CC[C@@H]2O[C@H](COCc3ccncc3)CC[C@@H]21 | 4.14% | -2.38%

Row | Structure (SMILES) | Percent Effect [1] | Percent Effect [2]
51 | Cc1cccc(N2CCC(NC(=O)CCCc3cccs3)CC2)n1 | 8.77% | -2%
52 | O=C(NC1CC1)[C@H]1C[C@H]2OCC[C@H]2N(CC2CC2)C1 | 3.52% | -19.5%
53 | Cc1n[nH]c(C)c1NC(=O)CN1CCc2c(nc(C3CC3)n2C)C1 | 4.55% | -6.27%
54 | CNC(=O)N1CCc2cc(C(=O)N(C)C)c(NCC3CC3)nc2CC1 | 1.99% | -3.46%
55 | Cc1cccc(C(=O)N2C[C@@H]3OCCN(c4ncccn4)[C@@H]3C2)n1 | 2.48% | 2.47%
56 | NC(=O)c1ccc(OCC(=O)N2CCCC(n3cccn3)C2)cc1 (stereo not given) | -4.7% | 26%
57 | CCc1nc2n(n1)CC(NCc1ccnc(-c3ccccc3)n1)CC2 (stereo not given) | -7.45% | 5.5%
58 | Cc1cc(CNC(=O)N2CCN(c3ccccc3)CC2)no1 | 1.31% | -2.24%
59 | Cc1noc(-c2ccc(N3CCCC(C(=O)N4CCSCC4)C3)nc2)n1 (stereo not given) | -3.39% | 10.1%
60 | Cc1cccc(C2(C(=O)NCCCn3cccn3)CC2)c1 | -9.29% | -5.42%
61 | Cc1cc(C)n(C2CCCN(C(=O)c3cc(C4CC4)on3)C2)n1 (stereo not given) | -7.81% | -32.5%
62 | O=C(c1cscn1)N1CCC2(CCN(Cc3nccs3)C2)CC1 | 1.85% | -5.87%
63 | Cc1noc(C)c1C(=O)N1CC[C@H]2C[C@@H](c3nccs3)O[C@@H]2C1 | 3.92% | 3.87%
64 | CN1CCCCC1c1ncc2c(n1)CCN(Cc1ccccc1Cl)C2 (stereo not given) | 3.02% | -22.5%
65 | Cc1cccc(CNC2CCCc3c2cnn3C)c1 (stereo not given) | 0.855% | -9.23%
66 | O=C(NCCOc1ncc(Cl)cc1Cl)c1ccncc1F | -3.03% | 1.2%
67 | Cc1ncsc1-c1nnc(C2CCN(Cc3ccc(F)cc3)CC2)o1 | 4.24% | -43.6%
68 | CCc1csc(C2CCCN(C(=O)c3ccc(OC)nn3)C2)n1 (stereo not given) | -3.92% | 14.7%
69 | c1ccc(Cn2cccn2)c(CNCC2CNc3ccnn3C2)c1 (stereo not given) | 1.88% | -40.7%
70 | NCC1Cn2nnc(-c3cccc(F)c3)c2CO1 (stereo not given) | 1.16% | -69.1%
71 | CCc1noc(CNc2cc(F)ccc2OCC2CCCO2)n1 (stereo not given) | 0.569% | -4.24%
72 | O[C@H]1[C@H](n2cc(-c3ccccc3)nn2)c2ccccc2C12CCNCC2 | 6.77% | -10.9%
73 | O=C1CC2(CCCCN2C(=O)c2ccsc2)CN1CC1CC1 (stereo not given) | -2.94% | -8.01%
74 | Cc1nonc1C(=O)N1CCCC(c2ncncc2-c2ccncc2)C1 (stereo not given) | 2.57% | 10.2%
75 | CCc1noc(CNc2ccc(F)cc2OCC2CC2)n1 | 1.97% | 0.5%

Row | Structure (SMILES) | Percent Effect [1] | Percent Effect [2]
76 | COC(=O)Cn1cccc(S(=O)(=O)N2CCC(C)CC2)c1=O | -4.76% | -36.3%
77 | O=C1CC[C@H]2[C@H](CCN2C(=O)C2CCCO2)N1Cc1ccncc1 (stereo not given in full) | 3.48% | -64%
78 | CN(Cc1ccco1)C(=O)CN1CCCCC1Cn1cccn1 (stereo not given) | -0.346% | -5.72%
79 | N#Cc1ccc(CN2CCC(c3ccnn3CCO)CC2)cc1 | 1.21% | 23.2%
80 | COc1ccc(CN2C[C@@H](N(C)Cc3ccco3)[C@H]3OCCC[C@H]32)cc1 | 0.632% | 4.78%
81 | CC1c2ncc(COc3cccnc3)n2CCN1C(=O)Cc1ccco1 (stereo not given) | -1.45% | -2.51%
82 | CCNC(=O)c1ccc(CNCc2c(C)nn(C)c2N(C)C)cc1 | -0.75% | -25.7%
83 | Cn1ccc(C(=O)NC2CCC23CCN(Cc2cccnc2)CC3)c1 (stereo not given) | 0.843% | -5.95%
84 | CCOC(=O)NC(CNC(=O)c1ncccn1)CC(C)C (stereo not given) | 6.25% | 4.71%
85 | O=C(CN1CC(n2cccn2)C1)NCCc1c[nH]c2ccccc12 | -0.903% | -2.74%
86 | Cc1nc(C)n(CC2CCCCN2CC(=O)NC2CCOCC2)n1 (stereo not given) | -4.37% | -17.4%
87 | Cc1cc(C2CCCN(C(=O)c3cnccn3)C2)ccn1 (stereo not given) | -0.521% | -14.3%
88 | COc1nccc(N2CCN(Cc3ccc(C)cc3)C(=O)C2)c1C#N | 3.98% | -64.8%
89 | CN(CCc1ccccc1)c1cnn(CC(=O)N2CCSCC2)c(=O)c1 | 8.28% | -15.1%
90 | Cc1cccc(N2CC[C@@H]3CN(Cc4csc(C)n4)CCO[C@@H]3C2)n1 | -1.08% | -42.6%
91 | O=C(COC(=O)Cc1cccs1)NCc1cccc(NC(=O)C2CC2)c1 | -1.66% | 28%
92 | Cc1nc(NCc2cccnc2)c2c(n1)c(C)nn2C | 10.4% | -31.1%
93 | COc1cc(CNC2CCc3nc(C(C)C)nn3C2)cc2c1OCO2 (stereo not given) | 1.32% | 15.4%
94 | O=C(c1ccco1)N1C[C@@H]2OCCN(CCN3CCCC3)[C@@H]2C1 | 7.66% | -2.25%
95 | O=C(c1ccsc1)N1CCc2c(COCc3ccncc3)cncc2C1 | -1.03% | -68.5%
96 | CCS(=O)(=O)Nc1ccc(C(=O)NCCCN2CCCC2)cc1 | 8.39% | -19%
97 | COc1cc(C(=O)N(C2CC2)C2CC(=O)NC2=O)ccc1C (stereo not given) | -3.91% | 3.11%
98 | Cc1cc(C)n(C2CCCN(C(=O)CCCNc3ncccn3)C2)n1 (stereo not given) | -5.54% | -43.3%
99 | Cc1cc(NC(=O)CCN2CCCC2Cn2cncn2)no1 (stereo not given) | -2.02% | -32.1%
100 | O=C1NC(c2ccccc2)=N[C@@]12CC[C@@H]1CN(Cc3ccccc3)C[C@@H]12 | 0.728% | -14.6%
